Molecules are shown by their SMILES. Measured potencies and affinities stand elsewhere.

This note sets out measurements from ChEMBL document CHEMBL4513141, “CO-ADD screening of NIH (USA) - Clinical Collection” (2021).

One experiment relates to Klebsiella pneumoniae. The following applies: Concentration 20 uM; ASSAY_TEST Inhibition of Bacterial Growth; detection method Absorption (OD600); MEDIA CAMHB; plate type 384well; NBS; CORNING #3640; time 18 hr.
Another experiment concerns Candida albicans. The following applies: 20 µM.
In the next experiment the test system is Cryptococcus neoformans. The following applies: Concentration 20 uM; ASSAY_TEST Inhibition of Fungal Growth; detection method Resazurin; Absorption (OD600-OD570); plate type 384well; NBS; CORNING #3640. For orientation: Resazurin is reduced to fluorescent resorufin, in cell work by metabolically active cells.

What is called Inhibition is the change of the read-out against control, counted positive when it falls. For the molecule `CCOC(=O)N1CCC(=C2c3ccc(Cl)cc3CCc3cccnc32)CC1` [LORATADINE], the figures for the Inhibition with Klebsiella pneumoniae, with Candida albicans and in the experiment on Cryptococcus neoformans were 12.62%, 2.41% and -7.17%, respectively.
In the same order, the values of `C[C@H](CS)C(=O)N1CCC[C@H]1C(=O)O` [CAPTOPRIL] are 9.36%, 2.59% and 1.67%.
In the same order, the values of `Cn1nnc2c(C(N)=O)ncn2c1=O` [TEMOZOLOMIDE] are 7.88%, 1.91% and -1.17%.
In the same order, the values of `Nc1ncnc2c1ncn2[C@@H]1O[C@H](CO)C[C@@H]1O.O` are 6%, 5.13% and -7.2%.
For `CC(=O)CCCCn1c(=O)c2c(ncn2C)n(C)c1=O` [PENTOXIFYLLINE], the Inhibition in the experiment with Klebsiella pneumoniae is 12.41%; with Candida albicans, 2.65%; in the experiment on Cryptococcus neoformans, -7.44%.
With `CC#C[C@]1(O)CC[C@H]2[C@@H]3CCC4=CC(=O)CCC4=C3[C@@H](c3ccc(N(C)C)cc3)C[C@@]21C` [MIFEPRISTONE], the Inhibition is 3.7% in the experiment with Klebsiella pneumoniae, 3.98% in the experiment on Candida albicans and -10.45% with Cryptococcus neoformans.
As for `C=C(CC)C(=O)c1ccc(OCC(=O)O)c(Cl)c1Cl` [ETHACRYNIC ACID], the Inhibition is 8.53% in the experiment with Klebsiella pneumoniae, 21.1% in the experiment on Candida albicans and -8.91% in the experiment on Cryptococcus neoformans.
In the same order, the values of `CC(C)(C)NCC(O)c1ccc(O)c(CO)c1.CC(C)(C)NCC(O)c1ccc(O)c(CO)c1.O=S(=O)(O)O` (centres undefined) [ALBUTEROL SULFATE] are 17.78%, 3.1% and -3.67%.
The corresponding values for `O=C(O)c1cccnc1` [NIACIN] are 4.99%, 2.72% and -3.83%.
In the same order, the values of `CC(C)(C(=O)O)c1ccc(C(O)CCCN2CCC(C(O)(c3ccccc3)c3ccccc3)CC2)cc1.Cl` (centres undefined) [FEXOFENADINE HYDROCHLORIDE] are 13.11%, 1.18% and -7.41%.
Turning to `CCN1CCC[C@H]1CNC(=O)c1cc(S(N)(=O)=O)ccc1OC` [LEVOSULPIRIDE], the Inhibition worked out at 18.7% in the experiment on Klebsiella pneumoniae, 2.16% in the experiment on Candida albicans and 2.98% in the experiment with Cryptococcus neoformans.
As to `COCC1=C(C(=O)OC(C)OC(=O)OC(C)C)N2C(=O)[C@@H](NC(=O)/C(=N\OC)c3csc(N)n3)[C@H]2SC1` (some centres undefined) [CEFPODOXIME PROXETIL], the Inhibition came out at 5.41% in the experiment with Klebsiella pneumoniae, 4.56% in the experiment on Candida albicans and 0.11% in the experiment on Cryptococcus neoformans.
The corresponding values for `CC(=CCC1=C(C)C(=O)c2ccccc2C1=O)CCCC(C)CCCC(C)CCCC(C)C` (centres undefined) are 6.75%, 3.2% and 1.23%.
In the same order, the values of `CC1(C)O[C@@H]2[C@@H](CO[C@@]3(COS(N)(=O)=O)OC(C)(C)O[C@@H]23)O1` [TOPIRAMATE] are 6.32%, 2.83% and -6.94%.
Take `NS(=O)(=O)c1cc2c(cc1Cl)N=CNS2(=O)=O` [CHLOROTHIAZIDE]: the Inhibition with Klebsiella pneumoniae is 4.1%; with Candida albicans, 4.39%; with Cryptococcus neoformans, -0.92%.
The corresponding values for `NC(=O)c1cccnc1` [NIACINAMIDE] are 11.31%, 2.62% and -0.49%.
In the same order, the values of `CN(C)CCOC(c1ccc(Cl)cc1)c1ccccn1.O=C(O)/C=C\C(=O)O` (centres undefined) [CARBINOXAMINE MALEATE] are 12.89%, 0.99% and 0.28%.
In the same order, the values of `CN(C)CCCN1c2ccccc2Sc2ccc(Cl)cc21.Cl` [CHLORPROMAZINE HYDROCHLORIDE] are 12.47%, 0.59% and 2.71%.
As to `CCC1=C(C)CN(C(=O)NCCc2ccc(S(=O)(=O)NC(=O)N[C@H]3CC[C@H](C)CC3)cc2)C1=O` [GLIMEPIRIDE], the Inhibition in the experiment with Klebsiella pneumoniae was 11.97%; in the experiment with Candida albicans, 1.98%; in the experiment on Cryptococcus neoformans it was -2.89%.
The corresponding values for `CCC[C@@H]1C[C@@H](C(=O)N[C@@H]([C@H]2O[C@H](SC)[C@H](O)[C@@H](O)[C@H]2O)[C@@H](C)O)N(C)C1.Cl.O` [LINCOMYCIN HYDROCHLORIDE] are 17.37%, 4.06% and -3.42%.
The corresponding values for `OCCN1CCN(CCCN2c3ccccc3Sc3ccc(Cl)cc32)CC1` [PERPHENAZINE] are 14.78%, 3.82% and 23.91%.
For the molecule `CCc1cccc2c3c([nH]c12)C(CC)(CC(=O)O)OCC3` (centres undefined) [ETODOLAC], the Inhibition with Klebsiella pneumoniae is 6.96%; with Candida albicans, 1.19%; in the experiment on Cryptococcus neoformans, -2.08%.
The corresponding values for `CCCc1c(OCCCCc2nnn[nH]2)ccc(C(C)=O)c1O` [TOMELUKAST] are 5.45%, 4.49% and 3.29%.
The corresponding values for `CO[C@H]1O[C@@H]2O[C@@]3(C)CC[C@H]4[C@H](C)CC[C@@H]([C@H]1C)[C@@]24OO3` are 9.17%, 19.1% and 6.04%.
In the case of `COc1ccccc1N1CCN(CCCNc2cc(=O)n(C)c(=O)n2C)CC1.Cl` [URAPIDIL HYDROCHLORIDE], the Inhibition in the experiment with Klebsiella pneumoniae was 17.15%; in the experiment on Candida albicans, 3.19%; in the experiment on Cryptococcus neoformans it was -6.92%.
Take `COc1ccc(OC)c(C(O)CNC(=O)CN)c1.Cl` (centres undefined) [MIDODRINE HYDROCHLORIDE]: the Inhibition in the experiment with Klebsiella pneumoniae was 8.37%; with Candida albicans it was 2.18%; in the experiment on Cryptococcus neoformans it was -10.49%.
The corresponding values for `CS(=O)(=O)c1ccc(C2=C(c3ccccc3)C(=O)OC2)cc1` [ROFECOXIB] are 8.3%, 2.84% and -2.65%.
In the same order, the values of `CC(=O)O.NCc1ccc(S(N)(=O)=O)cc1` [MAFENIDE ACETATE] are 13.84%, 0.67% and -7.57%.
The corresponding values for `CCOC(=O)c1ccc(OC(=O)CCCCCN=C(N)N)cc1.CS(=O)(=O)O` are 15.95%, 3.2% and -7.27%.
As to `CCc1c(C)[nH]c2c1C(=O)C(CN1CCOCC1)CC2.Cl` (centres undefined) [MOLINDONE HYDROCHLORIDE], the Inhibition is -0.12% in the experiment with Klebsiella pneumoniae, 3.99% in the experiment on Candida albicans and 6.64% in the experiment with Cryptococcus neoformans.
The corresponding values for `COc1ccc2cc(CCC(C)=O)ccc2c1` [NABUMETONE] are 8.45%, 5.24% and -7.4%.
With `CCC(C)(C)/N=C(\NC#N)Nc1cccnc1`, the Inhibition was -0.95% in the experiment with Klebsiella pneumoniae, 3.82% in the experiment on Candida albicans and -26.21% in the experiment on Cryptococcus neoformans.
Turning to `CNC(=C[N+](=O)[O-])NCCSCc1ccc(CN(C)C)o1.Cl` [RANITIDINE HYDROCHLORIDE], the Inhibition came to 4.5% in the experiment with Klebsiella pneumoniae, 2.99% in the experiment with Candida albicans and 5.97% in the experiment with Cryptococcus neoformans.
